In article PMC4552634, “A New Set of Chemical Starting Points with Plasmodium falciparum Transmission-Blocking Potential for Antimalarial Drug Discovery” (PLoS ONE, 2015):
Out of some 13,000 compounds screened, about 3,200 (25%) showed an effect of 50% or more. Some of the results follow.

system: P. falciparum stage V gametocytes; set-up: BacTiter-Glo ATP luminescence viability of purified stage V gametocytes in 384-well plates, per cent inhibition versus DMSO; settings: 48 h, 5 µM; inhibitor

Structure (SMILES)	% Inhibition [%]
O=C1CCCN1CCCNCc1ccc(-c2cccc(-c3nc4ccc(F)cc4[nH]3)c2)cc1 [TCMDC-132750]	-14.96
Cc1cc(C=C(P(=O)(OC(C)C)OC(C)C)P(=O)(OC(C)C)OC(C)C)c2ccccc2c1O [TCMDC-138940]	80.96
CCCCc1cc(Cc2cnc(N)nc2N)cc(OC)c1OC [TCMDC-137876]	-18.26
CSc1nnc2n(Cc3ccccc3)c(=O)c3c(n12)-c1ccccc1CC31CCCCC1 [TCMDC-125076]	-1.112
COc1cc2c(cc1S(=O)(=O)c1ccc(NC(=O)c3cccc(C(F)(F)F)c3)cc1)CCN(C)CC2 [TCMDC-133791]	-4.764
COc1ccc(-c2csc(NC(=O)CCC(=O)O)n2)cc1OC [TCMDC-124274]	-7.165
COc1ccc2nccc([C@@H](O)CN3CCC(NCc4nc5c(cc4Cl)OCC(=O)N5)C(F)C3)c2c1 (stereo partly drawn) [TCMDC-141722]	15.19
Oc1ccc(-c2cncc(NCc3ccc(F)c(F)c3)c2)cc1 [TCMDC-136668]	23.22
COc1ccc(Cl)cc1NC(=O)C(C)Nc1ccc(-c2ccccc2)cc1 (stereo not drawn) [TCMDC-123559]	-53.48
CN1CCc2ccc(NC(=O)Nc3ccc(-c4ccccc4)cc3)cc2C1 [TCMDC-133725]	-3.896
O=C(Nc1ccc([N+](=O)[O-])cc1Br)c1cc2ccccc2nc1Cl [TCMDC-124537]	29.24
CCOc1cc2c(cc1S(=O)(=O)c1ccc(COc3ccc(C(F)(F)F)cc3)cc1)CCN(C)CC2 [TCMDC-134264]	39.44
CN1CCCC(COc2cc3c(cc2Br)CCN3C(=O)Nc2ccc(-c3ccncc3)c(Cl)c2)C1 (stereo not drawn) [TCMDC-139230]	96.61
O=C(Nc1cccc(CN2CCCN(Cc3cccc(O)c3)CC2)c1)c1ccc(Cl)c(Cl)c1 [TCMDC-141831]	-42.16
O=S(=O)(c1ccc(Cl)cc1Cl)N1CCCCC(c2ccc(C(F)(F)F)cc2)=N1 [TCMDC-134536]	0.9055
O=C(c1cccc(COc2ccc3c(c2)CCN(C2CCCC2)CC3)c1)N1CCN(c2ccncc2)CC1 [TCMDC-134128]	76.76
CN(C)Cc1cccc(-c2cc3c(-c4cnn(C)c4)c(Cl)cnc3[nH]2)c1 [TCMDC-134147]	-89.46
O=C(Nc1cc(Cl)cc(Cl)c1)c1cc(Cl)c(=O)n(Cc2ccc(Cl)cc2)c1 [TCMDC-123810]	18.7
CN1CCC(C(=O)N(Cc2ccc(-c3ccc(CNCCc4ccc(S(C)(=O)=O)cc4)cn3)cc2)C2CCN(Cc3ccccc3)CC2)CC1 [TCMDC-141506]	104.7
COC(=O)c1ccc2c(-c3nc4ccc(OC)cc4[nH]3)c[nH]c2c1 [TCMDC-135457]	32.14
COc1ccc2nccc([C@@H](O)CN3CCC(NCCOc4cc(F)cc(F)c4)CC3)c2c1 [TCMDC-140510]	10.94
CN(c1ccc2c(c1)nc(NCc1ccc(F)cc1)n2C)c1ccnc(Nc2ccc(CS(C)(=O)=O)cc2)n1 [TCMDC-138747]	36.21
CC[C@H]1CN2CC[C@@H]1C[C@H]2[C@H](O)c1cc(N2CCC(c3ccccc3)CC2)nc2ccc(OC)cc12 [TCMDC-141435]	91.21

Structure (SMILES)	% Inhibition [%]
O=C(CN1CCCC1)Nc1cccc(C(=O)Nc2cccc(C(F)(F)F)c2)c1 [TCMDC-124512]	78.8
COc1ccc(-c2cccc(NC(=O)c3ccc(F)cc3)c2)cc1CNC(C)C [TCMDC-132608]	77.83
COc1ccc2ncc(F)c(CCN3CC[C@H](NC(=O)c4ccc5c(n4)NC(=O)CS5)[C@H](O)C3)c2n1 [TCMDC-135907]	-25.82
COc1cccc(CNC(=O)NC2CCN(c3ccnc(Nc4ccc(F)cc4)n3)C2)c1 (stereo not drawn) [TCMDC-133604]	-32.96
CN(C)c1ccc(C(c2ccc(N(C)C)cc2)c2cc([N+](=O)[O-])ccc2Cl)cc1 [TCMDC-124088]	-4.747
O=C(C=Cc1ccc(Cl)c(Cl)c1)NCCCCCN1CCC(CCNC(=O)/C=C/c2ccccc2)CC1 [TCMDC-139566]	81.69
O=C(NC1CCC(CN2CCC(c3c[nH]c4ccccc34)CC2)CC1)c1cn(Cc2ccccc2)c2ccccc12 (stereo not drawn) [TCMDC-139888]	107.9
CCCNc1ccc2nccc(CCN3CCC(NCc4ccc5c(n4)NC(=O)CS5)CC3)c2n1 [TCMDC-141591]	39.25
COc1ccc(NC(=O)[C@H](C)Nc2cc(C)nc(NCC3CCCCC3)n2)cc1 [TCMDC-134922]	-9.943
O=C(/C=C/c1ccc(Cl)c(Cl)c1)NCCCCCN1CCCC(CNC(=O)Nc2ccc(C(F)(F)F)cc2)C1 (stereo not drawn) [TCMDC-139521]	91.99
Cc1cc(N[C@@H](Cc2ccccc2)C(=O)Nc2ccccc2)nc(NCCc2ccc(F)cc2)n1 [TCMDC-134790]	26.02
Clc1ccc2c(NCc3ccc4c(c3)OCO4)ccnc2c1 [TCMDC-125106]	-11.41
O=C(NCc1ccccc1)NC1CCN(c2ccnc3cc(Cl)ccc23)C1 (stereo not drawn) [TCMDC-133402]	-15.46
O=C(N[C@H]1CCN(Cc2ccc(OCCN3CCCC3)c(Cl)c2)C1)c1ccc(Cl)c(Cl)c1 [TCMDC-140273]	27.77
COc1ccc(Nc2nccc(N3CCC(NC(=O)Nc4cccc(C(C)=O)c4)C3)n2)cc1 (stereo not drawn) [TCMDC-133610]	-16.63
O=C(Cn1cc(C=C2SC(=NC3CCCC3)N(C3CCCC3)C2=O)c2ccccc21)N1CCCC1 [TCMDC-124810]	-5.018
S=C(NCCCCCN1CCC(c2c[nH]c3ccccc23)CC1)Nc1ccc(Cl)c(Cl)c1 [TCMDC-139170]	-11.79
O=C(Nc1ccc(OC2CCN(Cc3ccc(F)cc3)CC2)c(Cl)c1)c1cccs1 [TCMDC-133746]	32.62
CCN(CCN(C)C)Cc1ccc(-c2ccc(NS(=O)(=O)c3cccc4cccnc34)cc2)cc1 [TCMDC-136600]	46.29
CC1CCCC(C)N1C[C@@H](O)CNS(=O)(=O)c1cccc(C(F)(F)F)c1 (stereo partly drawn) [TCMDC-134258]	4.939
CCN(CC)CCCOc1ccc(Nc2nccc(-c3c(-c4cccc(NC(=O)c5c(F)cccc5F)c4)nn4ccccc34)n2)cc1F [TCMDC-135920]	94.91
CNC(=O)C1Cc2c([nH]c3ccc(Br)cc23)C2(CCN(CCc3ccccc3)CC2)N1 (stereo not drawn) [TCMDC-141185]	-21.04
